Here are results for 10 molecules from PubChem BioAssay AID488847 (NMMLSC, 2010).

SMILES strings stand for the structures. Out of some 330,000 compounds screened, about 1,900 (0.58%) were called active. The sample holds actives, similar compounds and a random draw of the others, so the mix is not that of the screen.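 The calls were made as follows: active = inhibition of aptamer binding above 40%, roughly 3 SD of noise, on plates passing a quality check; inactive = the rest.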

The assay deals with Beta-adrenergic receptor kinase 1 (Homo sapiens) (UniProt P25098). In words: compounds blocking aptamer binding on GRK2 – biochemical, human GRK2, bead flow cytometry, HTS, primary screen (AID 488847).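 Also: median bead fluorescence of bound FAM aptamer so fluorescent compounds give negative values.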 The settings on record: FAM-aptamer displacement from GRK2, at 10 µM, active compounds read high. Background: In flow cytometry, cells or beads pass a laser one at a time.
Chain of Beta-adrenergic receptor kinase 1 (Homo sapiens) (P25098 whole entry, looked up): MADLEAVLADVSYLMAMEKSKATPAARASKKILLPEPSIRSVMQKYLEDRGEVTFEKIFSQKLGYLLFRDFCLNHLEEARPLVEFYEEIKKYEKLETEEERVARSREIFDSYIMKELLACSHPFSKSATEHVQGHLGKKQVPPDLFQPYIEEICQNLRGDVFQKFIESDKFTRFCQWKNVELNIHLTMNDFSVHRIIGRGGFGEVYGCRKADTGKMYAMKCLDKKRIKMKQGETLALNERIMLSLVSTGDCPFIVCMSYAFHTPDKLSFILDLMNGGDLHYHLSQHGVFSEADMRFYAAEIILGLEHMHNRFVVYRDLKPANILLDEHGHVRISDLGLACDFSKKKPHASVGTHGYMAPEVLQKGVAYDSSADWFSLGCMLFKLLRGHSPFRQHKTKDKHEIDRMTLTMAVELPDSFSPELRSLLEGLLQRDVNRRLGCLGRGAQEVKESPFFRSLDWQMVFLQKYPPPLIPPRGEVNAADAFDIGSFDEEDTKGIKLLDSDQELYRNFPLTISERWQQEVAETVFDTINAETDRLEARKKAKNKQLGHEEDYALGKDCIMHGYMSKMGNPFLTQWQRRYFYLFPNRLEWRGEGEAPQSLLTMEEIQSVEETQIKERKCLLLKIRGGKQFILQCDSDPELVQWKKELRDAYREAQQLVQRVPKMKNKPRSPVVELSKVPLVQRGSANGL
`Cc1ccc(-n2c(C)cc(/C=C3\C(=O)NC(=O)N(C)C3=O)c2C)cc1C`: the inhibition of aptamer binding was 3% (inactive).
As for `COc1ccc(N2C(=O)/C(=C/c3ccco3)C(=O)NC2=S)cc1`, the figure is 96% (active); as for `O=C1NC(=O)C(C/C=C/c2ccccc2)C(=O)N1`, 1% (inactive).
As for `CC[N+]1(C)CCCC(OC(=O)C(O)(c2ccccc2)c2ccccc2)C1` (stereo not given), the figure is 0% (inactive).
In the case of `COc1ccc(Br)cc1CNCCc1cccc(Cl)c1` it was 0% (inactive).
For the molecule `CN(C)CC1CCCCC1OC(=O)c1ccc(Cl)c(Cl)c1` (stereo not given), the inhibition of aptamer binding was 0% (inactive).
As for `O=C1NC(=O)N(Cc2ccco2)C(=O)/C1=C\c1cccn1CCOc1ccccc1`, the inhibition of aptamer binding was 5% (inactive).
In the case of `Cc1cc(C=C2C(=O)NC(=O)NC2=O)c(C)n1-c1ccncc1` it was 2% (inactive); in that of `Cc1c(C(=O)O)cccc1-n1c(C)cc(/C=C2\C(=O)NC(=O)N(c3ccc4c(c3)OCO4)C2=O)c1C`, 75% (active); in that of `O=C1NC(=O)N(Cc2ccco2)C(=O)/C1=C\c1ccc(-c2ccc(F)cc2)o1`, 15% (inactive).
